Most compounds without a hit are left out; they make up all but 19% or so of the library.
DT40 TDP1 CPT: qHTS for Inhibitors of human tyrosyl-DNA phosphodiesterase 1 (TDP1): qHTS in cells in presence of CPT; Potency, µM (top dose mostly 46.2 µM), for inactives: at the highest dose activity change, negative = growth inhibition, actives largely listed as inhibitors; 12% of 420,000 active; chicken DT40 Tdp1-/-;hTDP1 cells + 20 nM CPT, ATP luminescence, 48 h; AID 686979, 2013; further: potency means the concentration at half of the fitted maximal effect; on the % scale 0 is the no-effect control and ±100 the full control effect; nearly all actives have a fitted effect of over 55% in size
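Cell growth measured by CellTiter-Glo luminescence after a minimum 48 h, 37 C compound exposure with 20 nM CPT in Tdp1-knockout DT40 cells stably expressing hTDP1, seeded 400/well; qHTS titration format.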
DT40 TDP1 no CPT: qHTS for Inhibitors of human tyrosyl-DNA phosphodiesterase 1 (TDP1): qHTS in cells in absence of CPT | Potency, µM (top dose mostly 46.2 µM), without a hit: top-dose activity change, negative = growth inhibition, usual class: inhibitors | DT40 Tdp1-/- hTDP1 cells, no CPT, ATP luminescence, 48 h | 15% of 420,000 active; further: potency means the concentration at half of the fitted maximal effect; on the % scale 0 is the no-effect control and ±100 the full control effect; nearly all actives have a fitted effect of over 55% in size
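Seeded 400 DT40-hTDP1 cells/well (vehicle DMSO, no 20 nM CPT); pinned compounds; ≥48 hr at 37 °C; CellTiter-Glo luminescence as viability measure.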
IL1B secr inh: qHTS for Inhibitors of Inflammasome Signaling: IL-1-beta AlphaLISA Primary Screen. activity change, % at 57.5 µM. THP-1 LPS/ATP IL-1B secretion, AlphaLISA, 16 h; stronger effect = lower value. 4.7% of 360,000 active; in the data active means activity change below about -50%; inconclusive means mostly about -30% to -49%; further: on the % scale 0 is the no-effect control and ±100 the full control effect
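Secreted IL-1B measured by AlphaLISA bead assay after 16 h compound exposure of THP-1 cells; compounds (final up to 57.5 uM) added 1 h before LPS (250 ng/mL) and ATP (1.25 mM) stimulation; lower signal means less secretion.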
SW480 rereplic: A quantitative high throughput screen for small molecules that induce DNA re-replication in SW480 colon adenocarcinoma cells; SW480 DNA re-replication, Hoechst DNA content imaging, 48 h; Potency, µM (top dose mostly 46.1 µM), inactives show at the top dose re-replication activation, actives largely listed as activators; 1.8% of 340,000 active; further: potency means the concentration at half of the fitted maximal effect; % of control where 0% means no effect; nearly all actives have a fitted effect of over 55% in size
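Compounds, transferred as 23 nL by pin tool, were incubated with cells for 48 hr; DNA content per nucleus was then quantified by Hoechst staining and fluorescence plate imaging.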
MCF10A rereplic: A quantitative high throughput screen for small molecules that induce DNA re-replication in MCF 10a normal breast cells | MCF 10A DNA re-replication, Hoechst nuclear intensity, 48 h | Potency, µM (top dose mostly 46.1 µM), without a hit: at the top dose activity, positive = re-replication, actives largely listed as activators | 2.9% of 350,000 active | AID 624296, 2012; further: potency means the concentration at half of the fitted maximal effect; % of control where 0% means no effect; nearly all actives have a fitted effect of over 50% in size
BCR signal inh: qHTS Assay to Find Inhibitors of Chronic Active B-Cell Receptor Signaling; ABC-DLBCL IkBa-CBG/CBR reporter, luminescence ratio, 4 h; Potency, µM (doses to about 46.1 µM), for inactives: top-dose activity change, negative = inhibition, actives largely listed as inhibitors; 0.05% of 340,000 active; AID 493014, 2011; active means well fitted inhibition curve with a large enough effect in the signal ratio, with a control signal flat, not every such curve was filed as active; inconclusive means small, poorly fitted or top-dose-only effect, or effect the other way, or a change in a side signal; the % refers to the signal ratio;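 further: potency means the concentration at half of the fitted maximal effect; plate controls were basal doxycycline-induced cells for no effect and cells given 10 µM MG132 for full effect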
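Concentration-response series (up to 46 uM) were applied to TMD8 dual-reporter cells for 4 h at 37C with doxycycline. Green/red ratio, after filter-overlap correction, defined %Activity; red signal alone was normalised to basal cells and zero luminescence.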
* hit, by the source's call; ? = inconclusive; · = no result given; [ ] = remark or other dose. Unless noted, the call rests on the fitted dose curve; in most records, active means well fitted curve in the direction sought with a large enough effect; inconclusive means small, poorly fitted or top-dose-only effect, or another doubt; inactive means no such curve, though single readings can be large; an effect the other way counts as inactive or inconclusive.

SMILES	DT40 TDP1 CPT	DT40 TDP1 no CPT	IL1B secr inh	SW480 rereplic	MCF10A rereplic	BCR signal inh
O=C(NNC(=O)c1cc(OCC(F)(F)F)ccc1OCC(F)(F)F)c1ccc(Cl)c(Cl)c1	23.1µM*	?	-22.3	2.7%	?	13.0%
CSCC[C@@H](CO)NC(=O)[C@H]1O[C@@H](n2ccc(=O)[nH]c2=O)[C@H](O)[C@@H]1O	-9.8%	-6.7%	19.4	·	·	·
COc1ccc(Nc2ncnc3ccc(C)cc23)cc1	?	?	-1.7	14.6%	-0.5%	?
Cc1cccc(C(=O)Nc2cccc(C(=O)N/N=C/c3ccc4c(c3)OCO4)c2)c1	?	29.1µM*	17.3	23.1µM*	13µM*	?
COCc1c(C(=O)NCC2CCCN(C)C2)cnn1-c1ncc2c(n1)-c1ccccc1CCC2 (centres undefined)	11.0%[9.04 µM]	-9.5%	·	·	·	·
O=C(c1cnc(N2CCN(c3ncccn3)CC2)c2ccccc12)N1CCN(c2ccccn2)CC1	?	?	-66.4*	-6.6%	?	?
CC1CCCCN1CCNC(=O)c1cc2c(-c3ccccc3F)nn(C)c2s1 (centres undefined)	?	?	-27.8	3.5%	?	20.7%
CCOC(=O)[C@]12CCC=C1N(Cc1ccccc1)C(=O)[C@H](CC(=O)NCc1ccc(OC)c(OC)c1)C2	?	?	-2.5	·	·	·
Cc1ccc(C(=O)Nc2ncc([N+](=O)[O-])s2)cc1	23.1µM*	18.4µM*	-66.9*	-7.0%	-5.6%	?
CN1C[C@@H]2[C@@H]3C(=O)N(C)C(=O)[C@@H]3[C@](C)(C1=O)N2C(=O)c1ccc(C(F)(F)F)cc1	-5.4%	2.5%	33.7	2.5%	-6.7%	·
COC(=O)Cn1ncc2c3ccccc3n(Cc3ccccc3)c2c1=O	?	-24.7%	14.5	0.3%	8.3%	-0.6%
CC(=O)Oc1ccc(C2(c3ccc(OC(C)=O)cc3)Oc3ccccc3NC2=O)cc1	?	18.8µM*	·	·	·	·
CN(Cc1ccccc1)C(=O)c1[nH]cnc1C(=O)Nc1cccc(Cl)c1	?	?	-12.5	-2.8%	9.6%	0.9%
CCc1noc(-c2ccc(NC(C)c3ccccc3)c([N+](=O)[O-])c2)n1 (centres undefined)	18.4µM*	?	·	·	·	·
Cc1ccc(-c2noc(-c3ccc(NC4CCCC4)c([N+](=O)[O-])c3)n2)cc1	-28.8%	-14.5%	·	·	·	·
O=C(CSc1ccccc1)NC1CC1	-2.4%	0.5%	3.1	·	·	·
Cc1ccc(Cc2c(-c3ccc(Br)cc3)nc3cc(C)ccn23)cc1	23.1µM*	20.6µM*	-7.6	·	·	·
Cc1ccc(/C=C2/C(=O)C3(C)CCC2C3(C)C)cc1 (centres undefined)	·	·	·	0.9%	?	·
COc1ccc(-c2nc3ccccc3c(=O)n2CCOc2ccc(C)cc2C)cc1	-10.4%	-23.8%	13.1	-4.8%	0.9%	?
O=C1[C@H]2[C@@H](c3ccccc3)N[C@]3(CCCN(Cc4ccc(Cl)cc4)C3=O)[C@H]2C(=O)N1Cc1ccccc1	23.1µM*	8.2µM*	?	·	·	·
COc1ccc(C(=O)c2sc(Nc3ccccc3F)nc2N)cc1	?	11.6µM*	?	-3.6%	-1.4%	?
COc1ccc(S(=O)(=O)N2c3ccccc3OCC2c2ccccc2)cc1 (centres undefined)	18.4µM*	23.1µM*	39.2	3.66µM*	5.8µM*	-23.4%
COc1ccc(-c2oc(=O)c3cc(OC)c(OC)cc3c2-c2cc(F)cc(OC)c2)cc1	?	18.4µM*	0.8	25.3%	?	?
CCN1CCN(CCNC(=O)c2ccc3c(c2)N(Cc2ccc(F)cc2)C(=O)/C(=C/c2ccccc2)S3)CC1	11.6µM*	8.2µM*	-102.2*	?	?	?
CCO[C@H]1OC(C(=O)NCc2ccccc2)=C[C@@H](C2CCCCC2)[C@@H]1CCCO	18.4µM*	16.4µM*	-4.8	?	17.3%	-10.5%
SMILES	DT40 TDP1 CPT	DT40 TDP1 no CPT	IL1B secr inh	SW480 rereplic	MCF10A rereplic	BCR signal inh
Cc1ccc(-n2ccc(=O)c(C(=O)Nc3ccc(S(=O)(=O)Nc4onc(C)c4C)cc3)n2)cc1	14.1%	9.2%	14.8	4.0%	-1.1%	-1.5%
COc1ccccc1/C=C/C(=O)Nc1ccc2c(c1)CCC2	-27.4%	11.6µM*	?	-6.5%	12.0%	?
Cc1ccc(N=C2NC(=O)/C(=C/c3cccnc3)S2)c(C)c1	-14.5%	-21.3%	?	-2.6%	?	?
COc1cc2cc(C(c3nnnn3C3CCCCC3)N(C)C3CCCCC3)c(=O)[nH]c2cc1OC (centres undefined)	23.1µM*	?	?	13.6%	2.1%	-6.6%
CC(=O)Nc1ncc([N+](=O)[O-])s1	-20.6%	-12.1%	·	1.9%	-4.1%	·
COc1ccc(C(=O)Nc2ccc(NC(=O)c3cccs3)cc2)cc1OC	?	18.4µM*	·	·	·	·
Cc1ccc(C)c(S(=O)(=O)N2CCCOC2CNC(=O)C(=O)NCc2ccc3c(c2)OCO3)c1 (centres undefined)	?	?	-3.6	-2.0%	6.5%	-5.2%
COc1cc(NC(=O)N2CCC(CN3CCCC3)CC2)cc(OC)c1OC	17.9%	5.4%	·	·	·	·
CN1C(=O)/C(=C\C=C2/CCCN2C)N(C)C1=S	-16.7%	7.9%	21.5	-27.2%	-11.2%	-10.2%
Cc1c(C)c2c(OCC(=O)N3CCC(C(=O)O)CC3)cc3c(c2oc1=O)CCC(C)(C)O3	-17.0%	-11.0%	-18.6	-2.3%	11.3%	-11.4%
CC(C)CC(C(=O)NC1CCCCC1)N(Cc1ccccc1)C(=O)c1snc(C(N)=O)c1N (centres undefined)	?	?	-11.6	?	?	-0.5%
O=C(c1cccc(S(=O)(=O)N2CCc3ccccc3C2)c1)N1CCN(c2ccccc2)CC1	?	?	-9.2	6.7%	?	-0.1%
O=C1NC(=O)C2(CCCCC2C2CCCCC2)N1 (centres undefined)	5.3%	-21.8%	-0.5	0.8%	-2.8%	·
CN1C(c2ccc(F)cc2)=CS/C1=C(\C#N)c1nnc2n1-c1ccccc1SC2	?	-14.9%	-78.6*	-4.5%	11.6µM*	-0.3%
C/C(=N/NC(=O)COc1cc(C)ccc1C(C)C)C(=O)O	14.6%	-0.6%	30.3	8.9%	?	10µM*
